ATXN viability: reduces viability in counter-screen for ATXN expression inhibitors; S2 cells (HEK-293 line with an ATXN2-luciferase reporter) viability, CellTiter-Fluor protease fluorescence, 24 h; Potency, µM (doses to about 56.7 µM), hits mostly cytotoxic; hit rate 0.49% among 400,000; note: nearly all actives have a fitted effect of over 40% in size
HT1080 IDH1KD tx: HT-1080 IDH1 knockdown cell toxicity (counter line); HT-1080 IDH1 knockdown viability, ATP luminescence, 48 h; Potency, µM (doses to about 46.1 µM), usual class: cytotoxic; hit rate 2% among 360,000; AID 686971
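Cytotoxicity counter-line: IDH1KD HT-1080, 48 h, CellTiter-Glo. Curves classed by r2, magnitude and activity.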
ATXN2 expr inh: ATXN2 expression inhibition; HEK-293 ATXN2-luciferase reporter, luminescence, 24 h; Potency, µM (series often up to 57 µM), most hits filed as inhibitors; hit rate 0.72% among 360,000; AID 1745845; note: nearly all actives have a fitted effect of over 55% in size
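ATXN2-luciferase reporter cells (luciferase flanked by upstream and downstream ATXN2 gene portions) were treated 24 h at 37 °C with compounds at up to 57 uM. SteadyGlo luminescence gave expression; GF-AFC fluorescence gave viability.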
HepG2 viability: HepG2 cytotoxicity, counter-screen for TGF-b inhibitors; hit rate 0.76% among 410,000; HepG2 CAGA-GFP viability, ATP luminescence, 18 h; Potency, µM (titrated, usually from 46.1 µM), hits mostly cytotoxic; AID 588856
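CellTiter-Glo luminescence gave cytotoxicity after 18 hours at 37 degrees C. The cells were HepG2 CAGA-GFP in 1% FBS DMEM, stimulated with 500 pg/mL TGF-beta after compound addition. %Activity was normalised to no-cell wells (complete cell-killing) and DMSO (no toxicity), and curves were fitted and classified.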
HT1080NT lethal: kills 2HG-producing HT-1080-NT fibrosarcoma cells | AID 686970 | Potency, µM (top dose mostly 46.1 µM), actives largely listed as cytotoxic | hit rate 1.6% among 360,000 | HT-1080-NT fibrosarcoma viability, CellTiter-Glo ATP luminescence, 48 h;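 note: NT is the 2HG producing partner of a matched IDH1 knockdown line; nearly all actives have a fitted effect of over 55% in size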
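HT-1080-NT; 750 cells/well; 5% FBS RPMI; 48 h compound, 37 degrees C; CellTiter-Glo luminescence; curve fitting and curve-class assignment.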
TGFb SMAD3 inh: TGF-b pathway inhibition | HepG2 CAGA-GFP TGF-b/SMAD3 reporter, GFP fluorescence, 18 h; TGF-beta stimulated, 500 pg/mL final | Potency, µM (highest dose often 46.1 µM), most hits filed as inhibitors | hit rate 1.2% among 410,000 | AID 588855; note: nearly all actives have a fitted effect of over 65% in size
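Using HEPG2 CAGA-GFP reporter cells at 1000 cells/well, we pinned test compounds, stimulated with recombinant TGF-beta (500 pg/mL final) and measured total well GFP after 18 h.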
Hits are given with their value; i = inactive; ? = inconclusive; nt = no result shown. Only some compounds are listed: those with a hit (about 3.8% of all), similar ones and a draw of the others. Calls come from the whole dose curve; as a rule, active = well fitted curve in the direction sought with a large enough effect; inconclusive = small, poorly fitted or top-dose-only effect, or another doubt; inactive = no such curve, though single readings can be large; an effect the other way counts as inactive or inconclusive.

SMILES	ATXN viability	HT1080 IDH1KD tx	ATXN2 expr inh	HepG2 viability	HT1080NT lethal	TGFb SMAD3 inh
CC1(C)OC(=O)Nc2ccc(Br)cc21	i	nt	i	nt	nt	nt
Cc1cccc(NC(=O)Cn2c(=O)n(CCCCCC(=O)NCc3ccccc3)c(=O)c3sccc32)c1	22µM	nt	?	i	nt	?
Cc1cc(Br)ccc1NC(=O)CNC(=O)Cn1ncc(Cl)c(Cl)c1=O	3.4µM	2.6µM	4.7µM	i	3.7µM	i
Cc1ccccc1NC(=O)Cn1nnc(C(=O)NCc2cccs2)c1N	?	nt	i	i	nt	i
COCCOC(=O)c1[nH]c2c(c1C)C(=O)CC(c1cc(OC)ccc1OC)C2 (stereo unspecified)	i	12µM	i	i	12µM	i
CCOC(=O)c1[nH]c(C)c(C(=O)N2CCN(c3ccccc3)CC2)c1C	i	i	i	i	i	i
CC#CCC(C)[C@H](O)/C=C/[C@@H]1[C@H]2C/C(=C/CCCC(=O)O)C[C@H]2C[C@H]1O (stereo partly specified)	i	nt	nt	nt	nt	nt
CN(C)c1ccc(/C=C/c2nc3ccccc3s2)cc1Cl	nt	nt	nt	i	nt	?
COc1ccc(-n2c(C)cc(/C=C3\SC(=O)NC3=O)c2C)cc1	i	i	i	i	i	i
COc1ccc(-c2nc(CN3CCCCC3c3nccn3C)c(C)o2)c(C)c1C (stereo unspecified)	?	?	?	i	?	20µM
CCOC(=O)c1c2c(n(Cc3ccccc3)c1C)C(=O)C(=O)c1ccccc1-2	15µM	?	19µM	i	23µM	?
C/C=C1\[C@H]2C=C(C)C[C@]1(N)c1ccc(=O)[nH]c1C2	i	nt	i	nt	nt	nt
COc1ccc(CC(N)c2csc(NC(=O)Nc3cccc(C(F)(F)F)c3)n2)cc1 (stereo unspecified)	?	16µM	?	i	18µM	?
NCCC[C@H](N)C(=O)O	i	nt	nt	nt	nt	nt
O=C(CCCCCn1c(=O)c2sccc2n(CC(=O)Nc2cc(C(F)(F)F)ccc2Cl)c1=O)NCc1ccccc1Cl	nt	nt	nt	i	nt	?
CCCCC[n+]1ccn(C2=C([O-])c3ccccc3C(=O)/C2=N\S(=O)(=O)c2ccccc2)c1	i	18µM	?	6.3µM	?	?
O=S1(=O)c2ccc(Br)cc2OC(COCc2ccccc2)CN1Cc1ccccc1 (stereo unspecified)	i	i	i	i	i	i
CCn1c(/C=C/Nc2ccccc2)[n+](CC)c2cc(Cl)c(Cl)cc21	31.6µM	?	?	i	i	?
COc1cccc(C(=O)Nc2c(C(=O)c3ccc(F)cc3)oc3ccccc23)c1	i	nt	i	i	nt	i
CC1CCc2onc(C(=O)N3CCN(c4ccc(F)cc4)CC3)c2C1 (stereo unspecified)	nt	nt	nt	i	nt	i
Cc1cc([C@@H](C)Nc2ccccc2C(=O)O)c2nc(N3CCOCC3)cc(=O)n2c1	nt	nt	i	nt	nt	nt
O=C(O)CCS(=O)(=O)c1cccc2cccnc12	i	i	i	i	i	i
C[C@@H](NCc1cc2ccccc2[nH]1)c1cccc2ccccc12	nt	nt	i	nt	nt	nt
COc1ccccc1N1CCN(C(=O)C2c3ccccc3Oc3ccccc32)CC1	?	1.8µM	i	i	4.1µM	?
O=C1Nc2ccccc2N(C(=O)c2ccc(-c3ccccc3)cc2)C1c1nc2ccccc2[nH]1 (stereo unspecified)	?	16µM	i	nt	?	nt
SMILES	ATXN viability	HT1080 IDH1KD tx	ATXN2 expr inh	HepG2 viability	HT1080NT lethal	TGFb SMAD3 inh
Cc1cc(-c2csc3nc[nH]c(=S)c23)cc(C)c1C	?	14.6µM	?	i	16.4µM	?
Cc1ccccc1N=Cc1cccc(O)c1O	?	14.6µM	i	i	i	15.8µM
Cc1ccc(C=Nc2ccccc2C(N)=O)cc1	?	5.62µM	i	i	7.08µM	i
CCN(CCC(=O)Nc1ccc(Br)c(C)c1)Cc1ccccc1	i	?	i	i	15µM	i
Cc1cccc(-n2c(=O)c3c(c4cc(C)ccc4n3C)n(Cc3ccccc3F)c2=O)c1	i	nt	i	i	nt	i
CCOC(=O)c1ccc([N+](=O)[O-])c(CS(=O)(=O)c2ccc(Cl)cc2)c1	i	i	nt	i	i	i
COc1ccc(CNC(=O)Nc2nc(C(N)c3ccccc3)cs2)cc1 (stereo unspecified)	i	?	i	i	?	i
N=c1c2c(n(Cc3ccc([N+](=O)[O-])cc3)c3c1CCC3)CCCC2	i	i	i	i	i	i
Cc1c(Cl)cccc1NC(=O)CSc1nc(=O)[nH]c2c1CCC2	nt	nt	nt	i	nt	i
Cc1ccc(OCC(=O)Nc2ccc3nc(SCCOc4ccccc4)sc3c2)cc1	i	nt	i	i	nt	i
O=C(Nc1ccc2ccccc2c1)C(c1ccc(C(F)(F)F)cc1)n1c(=O)c(-c2cc3ccccc3[nH]2)nc2ccccc21 (stereo unspecified)	nt	16µM	nt	nt	?	nt

From PubChem
